The record followed here is PubChem BioAssay.

Experiment [1] concerns PRMT1 (protein arginine N-methyltransferase 1). The experiment in a line: small molecules binding arginine methyltransferase PRMT1 – biochemical, small-molecule microarray, 635 nm fluorescence, primary screen (AID 1088).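 Note: binding of Prmt1 protein to compounds spotted on small-molecule microarray slides.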 As to conditions: higher = more signal.
Experiment [2] is described as follows: growth effects on S. cerevisiae YJM789 – YJM789 clinical isolate, OD600, 24 h, basal, primary screen (AID 1089).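 Note: growth of clinical yeast isolate S. cerevisiae YJM 789 seeded 1000 cells per well; test concentration not given here.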 As to conditions: higher = more signal, called active from +8 up or from −8 down.
A short description of experiment [3]: S. pombe growth modifiers, basal conditions – strain 972, OD600, 24 h, no modulator, primary screen (AID 1090).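 Note: basal condition with compound alone and no growth modifier present; test concentration not given here.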 Particulars: S. pombe 972 growth, higher = more signal, called active from +8 up or from −8 down.
A short description of experiment [4]: budding yeast growth modifiers under rapamycin – strain BY4716, OD600, 96 h, primary screen (AID 1091). Note: test concentration not given here. As to conditions: S. cerevisiae BY4716 + rapamycin, higher = more signal, called active from +8 up or from −8 down.
Experiment [5] deals with Torsin-1A-interacting protein 2 (Homo sapiens) (UniProt Q8NFQ8). In words: small molecules binding lysate-expressed LULL1 – cell lysate, human LULL1 lysate, 635/667 nm fluorescence, primary screen (AID 1092).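 Note: probe is lysate of COS7 cells overexpressing human LULL1; score merges per-feature 667 nm fluorescence with signal-to-noise.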 As to conditions: small-molecule microarray, hLULL1 lysate binding, 635 nm fluorescence; higher = more signal.
Chain of Torsin-1A-interacting protein 2 (Homo sapiens) (Q8NFQ8 whole entry, looked up): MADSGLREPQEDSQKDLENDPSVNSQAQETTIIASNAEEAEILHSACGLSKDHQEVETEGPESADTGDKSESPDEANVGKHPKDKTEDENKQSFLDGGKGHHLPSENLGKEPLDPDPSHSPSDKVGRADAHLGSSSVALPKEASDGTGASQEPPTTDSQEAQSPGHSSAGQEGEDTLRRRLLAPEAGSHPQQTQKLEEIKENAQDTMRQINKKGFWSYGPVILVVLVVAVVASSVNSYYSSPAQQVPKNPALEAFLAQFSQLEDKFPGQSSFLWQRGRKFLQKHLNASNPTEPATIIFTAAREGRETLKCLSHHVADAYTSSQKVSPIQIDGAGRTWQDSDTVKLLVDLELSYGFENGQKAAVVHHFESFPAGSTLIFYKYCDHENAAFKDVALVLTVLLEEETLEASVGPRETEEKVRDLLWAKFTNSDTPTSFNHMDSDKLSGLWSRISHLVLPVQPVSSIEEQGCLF
The nature of experiment [6]: optical density change of DRC41 E. coli – strain DRC41, OD650, 24 h, E. coli filamentation project, primary screen (AID 1093).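 Note: MC1000 strain lacking acrAB efflux and sulA so SOS filamentation is blocked; test concentration not given here.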 Particulars: E. coli DRC41 growth, higher = more signal, called active from +8 up or from −8 down.
Experiment [7] in a line: probe aLefty2 binding to arrayed compounds – biochemical, biotinylated probe, 635/667 nm fluorescence, primary screen (AID 1094).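 Note: score merges spot fluorescence near 667 nm with spot signal-to-noise ratio.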 Particulars: small-molecule microarray, higher = more signal.
In experiment [8] the test system is Noggin (protein binding on small-molecule microarray). The experiment in a line: small molecules binding Noggin protein – biochemical, 635/667 nm fluorescence, primary screen (AID 1095).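 Note: score merges 667 nm feature fluorescence with signal to noise over triplicate slides.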 As to conditions: 635 nm fluorescence, higher = more signal.
Experiment [9] has as its target Neurogenic locus notch homolog protein 3 (Homo sapiens) (UniProt Q9UM47). The experiment in a line: small molecules binding NOTCH3 protein – biochemical, 635/667 nm fluorescence, primary screen (AID 1096). As to conditions: small-molecule microarray, 635 nm fluorescence, higher = more signal.
Experiment [10] in a line: probe aEGFR binding to arrayed compounds – biochemical, biotinylated probe, 635/667 nm fluorescence, primary screen (AID 1097).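 Note: probe is a biotinylated anti-EGFR antibody binding compounds printed on slides; score combines fluorescence near 667 nm and signal to noise of each spot.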 Particulars: small-molecule microarray, higher = more signal.

Calls of active or inactive are those of the source.

Chain of Neurogenic locus notch homolog protein 3 (Homo sapiens) (Q9UM47 whole entry, looked up): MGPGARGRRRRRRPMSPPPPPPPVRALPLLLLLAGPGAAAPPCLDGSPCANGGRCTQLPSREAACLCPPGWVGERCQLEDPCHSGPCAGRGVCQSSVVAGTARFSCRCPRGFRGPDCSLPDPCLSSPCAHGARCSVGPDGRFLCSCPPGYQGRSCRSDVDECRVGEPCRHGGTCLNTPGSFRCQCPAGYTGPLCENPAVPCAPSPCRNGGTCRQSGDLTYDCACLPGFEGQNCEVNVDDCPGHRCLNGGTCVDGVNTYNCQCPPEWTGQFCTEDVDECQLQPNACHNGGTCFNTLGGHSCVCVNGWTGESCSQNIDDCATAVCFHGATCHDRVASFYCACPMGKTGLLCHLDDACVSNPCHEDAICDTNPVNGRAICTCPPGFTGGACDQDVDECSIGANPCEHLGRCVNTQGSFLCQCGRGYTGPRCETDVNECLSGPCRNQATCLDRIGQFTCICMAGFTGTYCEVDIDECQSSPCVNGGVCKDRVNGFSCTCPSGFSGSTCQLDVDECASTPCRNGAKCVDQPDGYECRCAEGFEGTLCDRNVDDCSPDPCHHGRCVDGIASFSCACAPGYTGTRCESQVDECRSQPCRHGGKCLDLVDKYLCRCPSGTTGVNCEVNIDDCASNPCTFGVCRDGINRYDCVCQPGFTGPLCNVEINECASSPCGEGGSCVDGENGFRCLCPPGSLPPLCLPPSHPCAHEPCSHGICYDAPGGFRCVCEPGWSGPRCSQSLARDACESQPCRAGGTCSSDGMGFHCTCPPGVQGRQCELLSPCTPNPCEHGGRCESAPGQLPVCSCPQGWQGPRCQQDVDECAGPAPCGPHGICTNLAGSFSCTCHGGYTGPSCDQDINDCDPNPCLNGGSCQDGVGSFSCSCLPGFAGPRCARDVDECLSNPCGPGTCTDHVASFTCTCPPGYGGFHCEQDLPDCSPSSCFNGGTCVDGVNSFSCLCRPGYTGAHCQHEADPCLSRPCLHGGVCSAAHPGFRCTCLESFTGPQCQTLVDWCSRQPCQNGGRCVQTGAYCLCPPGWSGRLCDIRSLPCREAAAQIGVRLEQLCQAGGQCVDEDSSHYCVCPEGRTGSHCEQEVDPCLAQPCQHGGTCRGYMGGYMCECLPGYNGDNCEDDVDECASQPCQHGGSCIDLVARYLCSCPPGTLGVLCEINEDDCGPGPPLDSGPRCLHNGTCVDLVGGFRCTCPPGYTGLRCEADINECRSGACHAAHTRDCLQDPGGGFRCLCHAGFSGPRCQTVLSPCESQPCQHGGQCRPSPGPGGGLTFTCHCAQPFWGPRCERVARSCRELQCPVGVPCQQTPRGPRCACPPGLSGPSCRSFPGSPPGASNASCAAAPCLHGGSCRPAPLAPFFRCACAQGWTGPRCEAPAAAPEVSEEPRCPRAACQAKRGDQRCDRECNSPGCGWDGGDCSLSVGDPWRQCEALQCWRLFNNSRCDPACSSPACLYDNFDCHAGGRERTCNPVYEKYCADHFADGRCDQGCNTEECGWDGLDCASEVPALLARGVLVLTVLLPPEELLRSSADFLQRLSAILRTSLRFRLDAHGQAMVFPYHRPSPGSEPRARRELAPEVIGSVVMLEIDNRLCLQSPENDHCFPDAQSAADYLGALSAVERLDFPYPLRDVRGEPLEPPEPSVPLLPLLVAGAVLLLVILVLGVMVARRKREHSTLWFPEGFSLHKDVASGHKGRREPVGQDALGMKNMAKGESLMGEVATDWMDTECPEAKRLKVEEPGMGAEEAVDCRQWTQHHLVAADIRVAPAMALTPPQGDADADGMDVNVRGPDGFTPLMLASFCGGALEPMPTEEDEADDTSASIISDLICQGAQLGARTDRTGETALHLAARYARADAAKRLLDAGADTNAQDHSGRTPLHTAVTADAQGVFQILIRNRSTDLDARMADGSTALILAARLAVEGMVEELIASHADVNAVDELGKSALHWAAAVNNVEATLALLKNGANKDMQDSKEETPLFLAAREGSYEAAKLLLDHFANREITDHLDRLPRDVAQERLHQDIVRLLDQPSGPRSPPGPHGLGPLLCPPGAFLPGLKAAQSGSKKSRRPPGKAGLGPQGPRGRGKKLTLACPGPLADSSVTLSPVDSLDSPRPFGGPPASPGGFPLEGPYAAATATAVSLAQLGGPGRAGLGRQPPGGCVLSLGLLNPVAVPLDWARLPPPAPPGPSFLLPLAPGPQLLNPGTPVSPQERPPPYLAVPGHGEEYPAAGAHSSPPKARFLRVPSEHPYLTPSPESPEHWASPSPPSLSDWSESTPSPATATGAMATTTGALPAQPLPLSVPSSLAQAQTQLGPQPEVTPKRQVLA

Consider `CCCCc1nc2c(c3c1C[C@H](C)OC3)CN(CCC(C)C)CC2`, for which the composite z-score in [1] was 1.49; in [5] it was 2; in experiment [7], -0.114; in experiment [8] it was 0.582; in experiment [9], 1.11; in [10], -0.0627. For the same molecule, the z-score in experiment [2] was -0.147 (inactive); in [3] it was -1.52 (inactive); in experiment [4] it was -1.07 (inactive); in experiment [6], 0.567 (inactive).

Consider `CC(=O)OC[C@H]1O[C@@H](ON=C[C@@H](C)[C@H](OCc2ccccc2)C(C)C)[C@H](OC(C)=O)[C@@H](OC(C)=O)[C@@H]1OC(C)=O`, for which the composite z-score in [1] was 1.48; in [5] it was -1.59; in experiment [7] it was -0.114; in [8], 0.605; in [9] it was 0.751; in experiment [10], 0.0359. The z-score in experiment [2] is 0.475 (inactive); in experiment [3] it was 0.0572 (inactive); in experiment [4], -0.17 (inactive); in experiment [6], -0.057 (inactive).

Regarding `CO[C@H]1COC(=O)CC=C[C@H](C)[C@@H](NS(=O)(=O)c2ccc(C)cc2)COC(=O)CC=C[C@@H]1C`, the composite z-score in experiment [1] is 0.855; in experiment [5] it was -0.716; in [7], -0.118; in experiment [8], 0.659; in experiment [9], 0.66; in experiment [10], -0.12. For the same molecule, the z-score was -3.93 (inactive) in experiment [2], -2.23 (inactive) in experiment [3], -2.35 (inactive) in [4] and -1.11 (inactive) in [6].

For the molecule `O=C1O[C@@H](c2ccccc2)[C@@H](c2ccccc2)N2[C@@H](c3ccc(OCCO)cc3)[C@]3(C(=O)Nc4ccccc43)[C@@H](C(=O)N3CCN(c4ncccn4)CC3)[C@H]12`, the composite z-score in experiment [1] worked out at 1.53; in [5] it was 2.97; in experiment [7], 1.04; in experiment [8], 0.952; in experiment [9], 1.1; in [10], 0.0679. For the same molecule, the z-score in experiment [2] is 1.94 (inactive); in [3], 1.4 (inactive); in experiment [4], 4.77 (inactive); in experiment [6] it was 0.856 (inactive).

Regarding `N#Cc1ccc(NN2C(C(O)c3cccc4ccccc34)C=CC3C(=O)N(c4ccccc4)C(=O)C32)cc1` (stereo not given), the composite z-score in experiment [1] is 1.39; in [5], 3.41; in experiment [7], 0.341; in experiment [8], 0.157; in experiment [9] it was -0.262; in experiment [10] it was 0.0785. Further, the z-score is 0.242 (inactive) in [2], 2.28 (inactive) in experiment [3], 1.75 (inactive) in [4] and -0.339 (inactive) in experiment [6].

Consider `CCN1C(=O)[C@H]2[C@H]3[C@H](O)[C@H](O)CC(=NOC[C@@H](C)[C@H](OCc4ccccc4)C(C)C)[C@@H]3CC[C@H]2C1=O`, for which the composite z-score is 0.607 in experiment [1]; 0.8 in experiment [5]; -0.145 in [7]; 0.355 in [8]; 0.457 in [9]; -0.0936 in experiment [10]. For the same molecule, the z-score in [2] is -1.05 (inactive); in [3], -4.13 (inactive); in experiment [4] it was -0.673 (inactive); in experiment [6], 0.568 (inactive).

With `O=C1[C@H]2[C@H]3[C@H](O)[C@H](O)CC(=NOCc4ccccc4)[C@@H]3CC[C@H]2C(=O)N1C1CCCCC1`, the composite z-score in [1] was 1.1; in experiment [5], 1.32; in experiment [7], -0.166; in [8] it was -0.129; in experiment [9], 0.287; in [10], -0.13. In addition, the z-score in experiment [2] was 0.704 (inactive); in [3], -3.36 (inactive); in experiment [4], 0.485 (inactive); in experiment [6] it was 0.0212 (inactive).

Turning to `CO[C@@H]1COC(=O)CC=C[C@@H](C)[C@@H]2C=C[C@@H](O)[C@@H](COC(=O)CC=C[C@H]1C)O2`, the composite z-score in experiment [1] is 1.44; in experiment [5], -0.284; in experiment [7], -0.19; in [8] it was 1.29; in experiment [9], 0.0667; in experiment [10], -0.0112. The z-score in experiment [2] was -1.85 (inactive); in [3] it was -0.862 (inactive); in experiment [4], -0.562 (inactive); in [6], -0.552 (inactive).

For the molecule `CCCNC(=O)[C@@H]1c2ccccc2C(=O)N(Cc2ccccc2Cl)[C@H]1c1ccc(CO)cc1`, the composite z-score in experiment [1] turned out to be 1.55; in experiment [5], 2.47; in experiment [7], 0.102; in experiment [8], 0.751; in experiment [9], 1.05; in [10] it was 0.116. Further, the z-score in experiment [2] is -0.0545 (inactive); in experiment [3], -0.64 (inactive); in experiment [4], 0.152 (inactive); in [6], 2.2 (inactive).

In the case of `CC(C)(C)OC(=O)CC[C@]1(C(N)=O)COC(c2ccc(OCCCO)cc2)=N1`, the composite z-score was determined as 1.09 in experiment [1]; 3.09 in experiment [5]; 0.65 in experiment [7]; 0.115 in [8]; 0.849 in [9]; 0.34 in [10]. In addition, the z-score in experiment [2] is 0.0433 (inactive); in [3] it was -0.391 (inactive); in experiment [4], 0.0262 (inactive); in experiment [6] it was 0.308 (inactive).

For the molecule `CO[C@@H]1COC(=O)CC=C[C@@H](C)[C@@H]2C=C[C@H](O)[C@@H](COC(=O)[C@H](C)NC(=O)CC=C[C@H]1C)O2`, the composite z-score was 1.54 in experiment [1]; -0.75 in experiment [5]; -0.212 in experiment [7]; 1.42 in [8]; 0.868 in experiment [9]; 0.0231 in [10]. The z-score in experiment [2] is -0.653 (inactive); in [3], -0.465 (inactive); in [4], -1.36 (inactive); in [6], 0.0967 (inactive).

`C[C@@H]1CC[C@H]2C(=O)O[C@H](COc3ccc(C(C)(C)C)cc3)CN2[C@H]1c1ccc(Br)cc1`: the composite z-score in [1] is -0.59; in experiment [5] it was -0.121; in [7], -0.291; in experiment [8], -0.273; in [9], -0.428; in experiment [10] it was -0.122. Also, the z-score in [2] is 1.55 (inactive); in experiment [3], 0.406 (inactive); in experiment [4] it was 1.4 (inactive); in experiment [6], -0.756 (inactive).

Consider `CC(C)NC(=O)[C@@]1(c2ccc([N+](=O)[O-])cc2)CC(=O)N(CC23CC4CC(CC(C4)C2)C3)[C@@H]1c1ccc(CO)cc1I`, for which the composite z-score in experiment [1] came out at 1.52; in [5] it was 2.53; in [7], 0.448; in experiment [8] it was 0.176; in experiment [9] it was 0.341; in experiment [10], 0.0743. For the same molecule, the z-score in experiment [2] is 0.151 (inactive); in experiment [3], 0.168 (inactive); in [4], 5.83 (inactive); in experiment [6], -0.525 (inactive).

As for `CCOC(=O)C1=CC[C@H]2C(=O)N(CC)C(=O)[C@@H]12`, the composite z-score is 0.863 in experiment [1]; 1.08 in experiment [5]; -0.181 in experiment [7]; 0.344 in experiment [8]; 1 in experiment [9]; 0.125 in [10]. The z-score in experiment [2] was -0.348 (inactive); in experiment [3] it was 1.77 (inactive); in experiment [4], 0.816 (inactive); in experiment [6] it was -0.233 (inactive).
